Assay results published in PubChem BioAssay.
Where “and” joins values, the source holds several entries; their conditions need not be identical. Identical values can stand only once. Calls of active or inactive are those of the source.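 The calls were made as follows, unless noted: active = thallium flux through the channel raised or lowered by more than 3 SD from vehicle-only wells, actives on both sides; inactive = the rest.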

What was measured:
[1] = stimulators of nuclear beta-catenin in C2C12, primary screen, imaging, WNT3A-conditioned medium, mouse C2C12, NPC library (AID 1117326; in the data active = nuclear beta-catenin stimulation mostly above about 4.2%, no sharp cut-off; inactive = mostly below about 10%); details: stronger effect = higher value
[2] = stimulators of insulin release from INS-1E, primary screen, cell-based, 5 mM glucose, NPC library (AID 1117329;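 active = compound raises insulin release from rat beta cells at 5 mM glucose, no numeric limit stated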); details: rat INS-1E insulin secretion, at 10 µM, stronger effect = higher value
[3] = growth inhibition of GSK3B-pretreated HCT116 cells – cell-based, CellTiter-Glo, 0.2 to 20 µM (AID 1117336;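 active = compounds lowering colon cancer cell viability after pretreatment blocking the GSK3B kinase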); details: HCT116 viability after GSK3B inhibitor, at 20 µM, stronger effect = higher value
[4] = inhibition of endothelial tube formation, primary screen, imaging, VEGF stimulated, CD31 staining, tube area, NPC library (AID 1117340;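 active = compound that reduces growth-factor-driven endothelial tube area in a mixed cell culture, no cutoff stated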); details: VEGF-stimulated ADSC/ECFC co-culture, at 10 µM, stronger effect = higher value
[5] = glucagon-like peptide 1 release enhancers, primary assay, NCI-H716 cell line, NPC library (AID 1117341;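 active = compound raises GLP1 secretion from the human gut endocrine cells, with no numeric limit stated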); details: NCI-H716 cells, at 10 µM, stronger effect = higher value
[6] = HCT116 colon cancer cell growth inhibition, primary screen, CellTiter-Glo luminescence, NPC library (AID 1117342;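 active = compounds that lower survival of HCT116 colon cancer cells in the luminescence readout, no numeric limit stated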); details: at 20 µM (top of the series)
[7] = CellTiter-Glo luminescent readout of SW480 viability loss, NPC library primary (AID 1117343;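 active = compounds that lower viability of the colon cancer cells in the luminescence readout, with no numeric limit stated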); details: CellTiter-Glo luminescence; at 20 µM (top of the series)
[8] = decreased DLD-1 cellular survival, CellTiter-Glo luminescent readout, NPC compound collection, primary HTS (AID 1117346;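 active = compounds that lower survival of DLD-1 colon cancer cells in the luminescence readout, no cutoff given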); details: DLD-1 viability, CellTiter-Glo luminescence; at 20 µM (top of the series)
[9] = biological target: 6-phosphogluconate dehydrogenase, decarboxylating (Homo sapiens) (UniProt P52209); test: 6PGD enzyme inhibitors, primary screen, biochemical, human, recombinant enzyme, NADPH absorbance (AID 1159550;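 active = at least 20% inhibition of 6-phosphogluconate dehydrogenase activity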); details: recombinant 6PGD, NADPH absorbance 341 nm; at 10 µM; stronger effect = higher value
[10] = modulation of C. elegans fzo-1 (AID 1259413; call rule not given here;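 also: fzo-1 mutant C. elegans worms in liquid wells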); details: C. elegans fzo-1 modulator screen, mean read-out; stronger effect = higher value
[11] = differential killing of epithelial or mesenchymal cells, primary screen, imaging, PC-3E GFP, TEM4-18 mCherry, co-culture (AID 1345086;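 active = compounds killing one labelled cell type while sparing the other, by normalised counts and ratio limits, not self-fluorescent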;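 as to all read-outs here: cells exposed to compound for 72 h before imaging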;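 as to red/green cell ratio (normalised): normalised mesenchymal count divided by normalised epithelial count so high means epithelial killing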); details: imaging cell counts, at 1 µM; for red/green cell ratio (normalised): actives lie on both sides, counts scaled to control wells, 1 = unselective
[12] = survival rescue of mitochondrial mutant cells in low glucose, primary screen, MELAS cybrids, Rieske KO mouse fibroblasts, CellTiter-Glo (AID 1508586;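 active = mean z-score across replicates of 1.96 or higher in either the MELAS or the Rieske mutant cell line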;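 also: z relative to plate mean and SD of compound and empty wells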)
[13] = biological target: NAD(+) hydrolase SARM1 (Homo sapiens) (UniProt Q6SZW1); test: SARM1 TIR NADase inhibitors, cell lysate, NAD-Glo luminescence (AID 1508614;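 active = compound whose remaining NAD level is above about 45 nM, limit read from the data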;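 also: higher remaining NAD means stronger inhibition of SARM1 NADase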); details: SAM-TIR HEK293T lysate NADase, at 1 µM, stronger effect = higher value
[14] = biological target: Mitogen-activated protein kinase 7 (Homo sapiens) (UniProt Q13164); test: ERK5 transactivation activators in reporter cells, primary screen, cell-based, HTS (AID 1508626;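 active = luciferase signal above three times the same-plate solvent-only control wells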;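 also: luciferase driven by Gal4-ERK5 fusion binding five Gal4 sites before minimal TATA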); details: HeLa Gal4-ERK5 transactivation, 18 h, at 5 µM, stronger effect = higher value
F380Y = test: modulators of BK channel variants, profiling panel, selectivity assay, cell-based, U2OS BacMam, thallium flux, beta subunits (AID 1259406); details: at 30 µM;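 also: initial slope of Thallos dye fluorescence rise after thallium is added; log ratio against the mean of 0.3% DMSO vehicle wells on the same plate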
F380Y/beta1 = test: as above; details: at 30 µM
F380Y/beta2Delta = test: as above; details: at 30 µM
[15] = sensitizers of A549 cells to miR-34 induction, primary screen, imaging, A549 dox-inducible miR-34, nuclei and caspase counts (AID 1347080); details: A549 miR-34 inducible, Hoechst nuclei count, 48 h
[16] = ICB984 medulloblastoma cell growth inhibition, synergistic combos for chromothripsis tumors, cisplatin or BGB combos (AID 1671451; call rule not given here;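 also: cells exposed for 96 hours before readout; 0% = vehicle DMSO and 100% = killing by high DMSO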); details: ICB984 medulloblastoma cells, drug combinations, stronger effect = higher value
[17] = measured here: epithelial PC-3E GFP cell survival
[18] = measured here: mesenchymal TEM4-18 mCherry cell survival
[19] = MELAS cybrid survival, CellTiter-Glo 48 h, stronger effect = higher value
[20] = Rieske KO mouse fibroblast survival, CellTiter-Glo 72 h

Sequence of Mitogen-activated protein kinase 7 (Homo sapiens) (Q13164 whole entry, looked up, the tested form may be a part): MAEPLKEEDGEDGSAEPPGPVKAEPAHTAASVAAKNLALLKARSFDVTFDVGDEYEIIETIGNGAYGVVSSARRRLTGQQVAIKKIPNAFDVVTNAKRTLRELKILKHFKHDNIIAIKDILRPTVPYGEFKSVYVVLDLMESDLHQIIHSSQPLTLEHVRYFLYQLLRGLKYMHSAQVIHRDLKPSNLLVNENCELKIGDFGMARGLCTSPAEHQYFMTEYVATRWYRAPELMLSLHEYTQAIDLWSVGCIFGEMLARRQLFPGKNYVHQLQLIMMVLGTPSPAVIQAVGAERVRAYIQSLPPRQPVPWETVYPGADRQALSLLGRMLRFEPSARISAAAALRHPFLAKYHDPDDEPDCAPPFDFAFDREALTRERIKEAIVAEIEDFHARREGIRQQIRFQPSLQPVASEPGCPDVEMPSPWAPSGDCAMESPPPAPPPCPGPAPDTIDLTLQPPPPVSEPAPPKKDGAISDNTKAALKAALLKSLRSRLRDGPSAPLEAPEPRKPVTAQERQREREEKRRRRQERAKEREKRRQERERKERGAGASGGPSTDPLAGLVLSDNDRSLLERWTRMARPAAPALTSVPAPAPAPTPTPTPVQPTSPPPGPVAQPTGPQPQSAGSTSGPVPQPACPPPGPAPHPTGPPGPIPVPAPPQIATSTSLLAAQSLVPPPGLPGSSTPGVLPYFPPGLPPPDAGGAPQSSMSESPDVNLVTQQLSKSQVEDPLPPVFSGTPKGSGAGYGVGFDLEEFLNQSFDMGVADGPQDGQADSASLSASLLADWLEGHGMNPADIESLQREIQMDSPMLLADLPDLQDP
Sequence of NAD(+) hydrolase SARM1 (Homo sapiens) (Q6SZW1 whole entry, looked up, the tested form may be a part): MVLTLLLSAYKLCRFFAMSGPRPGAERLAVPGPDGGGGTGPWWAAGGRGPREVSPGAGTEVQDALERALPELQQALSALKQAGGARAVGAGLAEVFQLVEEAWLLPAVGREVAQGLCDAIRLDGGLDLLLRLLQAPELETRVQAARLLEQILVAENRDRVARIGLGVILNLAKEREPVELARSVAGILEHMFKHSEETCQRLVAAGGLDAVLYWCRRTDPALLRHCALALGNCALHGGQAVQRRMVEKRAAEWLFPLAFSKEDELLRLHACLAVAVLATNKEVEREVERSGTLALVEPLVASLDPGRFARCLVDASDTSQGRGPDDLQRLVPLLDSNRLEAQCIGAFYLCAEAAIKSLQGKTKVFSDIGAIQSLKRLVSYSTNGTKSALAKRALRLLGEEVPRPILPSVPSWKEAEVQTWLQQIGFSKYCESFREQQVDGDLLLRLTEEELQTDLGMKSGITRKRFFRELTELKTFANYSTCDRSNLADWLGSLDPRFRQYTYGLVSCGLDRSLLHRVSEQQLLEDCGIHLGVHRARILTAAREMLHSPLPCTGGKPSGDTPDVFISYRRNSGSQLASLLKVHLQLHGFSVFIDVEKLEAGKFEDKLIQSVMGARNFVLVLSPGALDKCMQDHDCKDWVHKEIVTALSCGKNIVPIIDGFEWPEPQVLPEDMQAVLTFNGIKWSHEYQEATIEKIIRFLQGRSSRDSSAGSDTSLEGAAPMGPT
Sequence of 6-phosphogluconate dehydrogenase, decarboxylating (Homo sapiens) (P52209 whole entry, looked up): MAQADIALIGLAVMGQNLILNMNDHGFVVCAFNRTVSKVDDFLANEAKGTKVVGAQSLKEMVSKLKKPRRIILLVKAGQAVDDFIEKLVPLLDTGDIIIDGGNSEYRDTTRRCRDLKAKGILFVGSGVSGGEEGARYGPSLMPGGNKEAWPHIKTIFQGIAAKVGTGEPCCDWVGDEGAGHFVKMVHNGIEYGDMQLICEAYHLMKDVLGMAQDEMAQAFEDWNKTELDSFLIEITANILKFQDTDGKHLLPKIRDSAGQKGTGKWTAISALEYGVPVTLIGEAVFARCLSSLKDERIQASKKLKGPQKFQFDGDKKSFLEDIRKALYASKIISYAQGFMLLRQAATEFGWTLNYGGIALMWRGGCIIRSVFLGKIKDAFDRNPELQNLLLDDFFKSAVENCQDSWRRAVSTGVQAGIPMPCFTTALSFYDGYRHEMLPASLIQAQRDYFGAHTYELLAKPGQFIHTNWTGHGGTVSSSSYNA

CCCc1nc2c(C)cc(-c3nc4ccccc4n3C)cc2n1Cc1ccc(-c2ccccc2C(=O)O)cc1
0.8: normalised cell number [11, 18]
1.26: normalised cell number [11, 17]
inactive: nuclear beta-catenin stimulation ([1]; at 10 µM) 3.7% | insulin secretion stimulation [2] -0.5% | viability decrease [3] -22.6% | tube area decrease [4] 8% | GLP1 secretion stimulation [5] 1.1% | inhibition of viability [6] 42% | viability decrease (inhibition) [8] 36.3% | inhibition [9] 2.16% | mean signal [10] 236 | red/green cell ratio (normalised) [11] 0.63 | z-score [12, 19] -0.258 and 0.956 and -0.424 | remaining NAD [13] 10 nM | luciferase signal [14] 96 AU | log fold change Tl+ flux (F380Y) -0.0745 | log fold change Tl+ flux (F380Y/beta1) 0.00163 | log fold change Tl+ flux (F380Y/beta2Delta) 0.025
1.8%: nuclear beta-catenin stimulation ([1]; stimulation, at 2 µM)
active: viability decrease (inhibition) [7] 94.1%
0.516 and 0.961 and -0.332: z-score [12, 20]

CCCc1cc(=O)[nH]c(=S)[nH]1
active: log fold change Tl+ flux (F380Y/beta1) -0.132
1.32: normalised cell number [11, 18]
1.05: normalised cell number [11, 17]
1.49 and 1.36 and 2.91: fold change ([15]; measured here: relative caspase fold change +Dox/-Dox)
0.8%: nuclear beta-catenin stimulation ([1]; stimulation, at 2 µM)
inactive: nuclear beta-catenin stimulation ([1]; at 10 µM) 0.6% | insulin secretion stimulation [2] -0.9% | viability decrease [3] -14.4% | tube area decrease [4] 8.2% | GLP1 secretion stimulation [5] -0.8% | inhibition of viability [6] -19.2% | viability decrease (inhibition) [7] -1.9% | viability decrease (inhibition) [8] -28.7% | inhibition [9] -7.2% | mean signal [10] 248 | red/green cell ratio (normalised) [11] 1.26 | z-score [12, 19] -0.276 and 0.0359 | remaining NAD [13] 10 nM | luciferase signal [14] 88 AU | log fold change Tl+ flux (F380Y) 0.00762 | log fold change Tl+ flux (F380Y/beta2Delta) -0.0326
0.644 and -0.188: z-score [12, 20]
10600 and 9200 and 7970: cell count ([15]; measured here: total cells with miR-34 induction, stronger effect = lower value)

CC1=NS(=O)(=O)c2cc(Cl)ccc2N1
1.14: normalised cell number [11, 18]
0.049 and -0.314: z-score [12, 20]
0.96: normalised cell number [11, 17]
2.4%: nuclear beta-catenin stimulation ([1]; stimulation, at 2 µM)
active: viability decrease (inhibition) [7] 8.5%
inactive: nuclear beta-catenin stimulation ([1]; at 10 µM) 0.5% | insulin secretion stimulation [2] 1.9% | viability decrease [3] 2.4% | tube area decrease [4] 0.4% | GLP1 secretion stimulation [5] 0.6% | inhibition of viability [6] 26.2% | viability decrease (inhibition) [8] 1.1% | inhibition [9] 4.77% | mean signal [10] 242 | red/green cell ratio (normalised) [11] 1.18 | z-score [12, 19] -0.405 and -0.0836 | remaining NAD [13] 10 nM | luciferase signal [14] 68 AU | log fold change Tl+ flux (F380Y) -0.0365 | log fold change Tl+ flux (F380Y/beta1) -0.0354 | log fold change Tl+ flux (F380Y/beta2Delta) 0.0204

O=C(O)CCCc1ccccc1
-13.4%: inhibition ([16]; BGB IC40 combo, at 0.005 µM)
6.23%: inhibition ([16]; BGB IC40 combo, at 0.05 µM)
-20.8%: inhibition ([16]; cisplatin combo, at 5 µM)
-0.148 and -0.948: z-score [12, 20]
-2.57%: inhibition ([16]; BGB IC20 combo, at 0.005 µM)
1.11: normalised cell number [11, 18]
0.9%: nuclear beta-catenin stimulation ([1]; stimulation, at 2 µM)
-38.8%: inhibition ([16]; cisplatin combo, at 0.5 µM)
1.12: normalised cell number [11, 17]
inactive: nuclear beta-catenin stimulation ([1]; at 10 µM) 0.2% | insulin secretion stimulation [2] 1.8% | viability decrease [3] -6.2% | tube area decrease [4] -15% | GLP1 secretion stimulation [5] -1.1% | inhibition of viability [6] 0.1% | viability decrease (inhibition) [7] 12.5% | viability decrease (inhibition) [8] -3.9% | inhibition [9] -10% | mean signal [10] 232 | red/green cell ratio (normalised) [11] 1 | z-score [12, 19] -0.2 and -0.108 | remaining NAD [13] 10 nM | inhibition ([16]; at 0.5 µM) -32.1% | log fold change Tl+ flux (F380Y) 0.0311 | log fold change Tl+ flux (F380Y/beta1) 0.0211 | log fold change Tl+ flux (F380Y/beta2Delta) -0.00447
3.61%: inhibition ([16]; cisplatin combo, at 0.05 µM)
-6.76%: inhibition ([16]; measured here: 5 uM single agent, at 5 µM)

O=C(O)c1cccnc1
0.91: normalised cell number [11, 17]
inactive: nuclear beta-catenin stimulation ([1]; at 10 µM) -0.4% | insulin secretion stimulation [2] -1.6% | viability decrease [3] -0.65% | tube area decrease [4] -17.1% | GLP1 secretion stimulation [5] -5.4% | inhibition of viability [6] -15.8% | viability decrease (inhibition) [7] 37.9% | viability decrease (inhibition) [8] 4.6% | inhibition [9] -13.9% | mean signal [10] 255 | red/green cell ratio (normalised) [11] 1.22 | z-score [12, 19] -0.357 and 0.00203 | remaining NAD [13] 10 nM | luciferase signal [14] 44 AU | log fold change Tl+ flux (F380Y) -0.0113 | log fold change Tl+ flux (F380Y/beta1) 0.00202 | log fold change Tl+ flux (F380Y/beta2Delta) 0.0201
-0.5%: nuclear beta-catenin stimulation ([1]; stimulation, at 2 µM)
0.576 and -0.807: z-score [12, 20]
1.11: normalised cell number [11, 18]

COc1ccccc1OCCNCC(O)COc1cccc2[nH]c3ccccc3c12 (stereo unspecified)
2%: nuclear beta-catenin stimulation ([1]; stimulation, at 2 µM)
-0.463 and 1.15 and -0.0666: z-score [12, 20]
inactive: nuclear beta-catenin stimulation ([1]; at 10 µM) 10.7% | insulin secretion stimulation [2] 1.9% | viability decrease [3] 7.2% | GLP1 secretion stimulation [5] 11.2% | inhibition [9] 6.21% | mean signal [10] 201 | red/green cell ratio (normalised) [11] 1.11 and 0.93 | z-score [12, 19] -0.281 and 0.201 and -0.32 | remaining NAD [13] 14 nM and 10 nM | luciferase signal [14] 340 AU | log fold change Tl+ flux (F380Y) -0.0291
1.13 and 1: normalised cell number [11, 18]
active: tube area decrease [4] 60.9% | inhibition of viability [6] 83.7% | viability decrease (inhibition) [7] 112% | viability decrease (inhibition) [8] 90.5% | log fold change Tl+ flux (F380Y/beta1) 0.26 | log fold change Tl+ flux (F380Y/beta2Delta) -0.29
1.02 and 1.07: normalised cell number [11, 17]

CC1Cc2ccccc2N1NC(=O)c1ccc(Cl)c(S(N)(=O)=O)c1 (stereo unspecified)
inactive: nuclear beta-catenin stimulation ([1]; at 10 µM) 1% | insulin secretion stimulation [2] -0.1% | viability decrease [3] -7.2% | tube area decrease [4] 2.8% | GLP1 secretion stimulation [5] 4.6% | inhibition of viability [6] -2.13% | viability decrease (inhibition) [7] -2.3% | viability decrease (inhibition) [8] 3.8% | inhibition [9] 0.53% | mean signal [10] 231 | red/green cell ratio (normalised) [11] 1.37 | z-score [12, 19] -0.244 and 0.521 and 0.421 | remaining NAD [13] 10 nM | luciferase signal [14] 56 AU | log fold change Tl+ flux (F380Y) 0.00177 | log fold change Tl+ flux (F380Y/beta1) 0.039 | log fold change Tl+ flux (F380Y/beta2Delta) 0.049
0.75 and 0.194 and 0.772: z-score [12, 20]
1.01: normalised cell number [11, 17]
1.38: normalised cell number [11, 18]
6%: nuclear beta-catenin stimulation ([1]; stimulation, at 2 µM)
